Assay outcomes: PubChem, National Center for Advancing Translational Sciences (NCATS)
SARS PLpro yeast: blocks SARS-CoV papain-like protease in a yeast assay; S. cerevisiae expressing SARS-CoV PLpro, growth rescue; Potency, µM (titrated, usually from 32.9 µM), inactives show at the highest dose activity, positive = growth rescue, hits mostly activators; hit rate 0.19% among 330,000; AID 485353; calls by dose curve; also: potency is read from the fitted curve at half-maximal effect; 0% is about no effect; nearly all actives have a fitted effect of over 55% in size
Shiga toxin inh: Shiga toxin inhibition | Vero cells, Shiga toxin protein synthesis inhibition reporter | inhibition, % at 38.7 µM | hit rate 9.2% among 290,000; in the data active = inhibition mostly above about 28%, no sharp cut-off; inactive = mostly below about 43%; also: 0% is about no effect
NS1 inh: influenza NS1 inhibition | Potency, µM (highest dose often 46.1 µM), for inactives: top-dose activity, positive = more growth | hit rate 0.4% among 270,000 | AID 2326; calls by dose curve; also: potency is read from the fitted curve at half-maximal effect; actives are rising curves; nearly all actives have a fitted effect of over 50% in size
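OD600 was taken as the measure of yeast growth restored by compound in an NS1-expressing S. cerevisiae strain. Cells had been washed out of glucose medium and diluted 1:100 into galactose -URA medium, pH 6.0.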
Pf growth 96h: P. falciparum growth inhibition at 96 hour, primary screen for plastid delayed-death inhibitors | P. falciparum luciferase reporter growth, 96 h | Potency, µM (top dose mostly 28.7 µM), inactives show at the highest dose activity change, negative = inhibition, hits mostly inhibitors | hit rate 6.9% among 320,000 | AID 504834; also: potency is read from the fitted curve at half-maximal effect; % is scaled to controls: 0 for no effect and ±100 for the full control effect
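P. falciparum expressing integrated firefly luciferase grown in erythrocytes (2% hematocrit, 0.05% parasitemia final) with compounds for 96 hours at 37 C, 5% CO2. Growth inhibition read as loss of luminescence after adding luciferase detection reagent.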
Pf growth 48h: P. falciparum growth inhibition at 48 hours (one generation); P. falciparum luciferase growth in erythrocytes, 48 h; Potency, µM (titrated, usually from 28.7 µM), without a hit: top-dose activity change, negative = inhibition, usual class: inhibitors; hit rate 5.9% among 310,000; AID 504832; also: potency is read from the fitted curve at half-maximal effect; % is scaled to controls: 0 for no effect and ±100 for the full control effect
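First compound was added to culture medium, then infected red cells at 0.1% parasitemia and 2% hematocrit (final). After incubation at 37 C under 5% CO2, luciferase detection reagent was dispensed and light output recorded.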
Cycloheximide cs: affects cycloheximide protein synthesis inhibition readout, counter-screen | cell reporter, cycloheximide protein synthesis inhibition counterscreen | max response, % | hit rate 12% among 300,000; in the data active = max response mostly above about 13%, no sharp cut-off; inactive = mostly below about 14%; also: read at 38.3 µM for the half of the compounds with a filed dose; 0% is about no effect
* marks the source's active call; other numbers are inactive results; [ ] = remark or other dose. In the library only some 21% were active in any assay of this set; here they are far more common. Unless noted, calls follow the shape of the dose curve; as a rule, active = well fitted inhibition curve with a large enough effect; inconclusive = small, poorly fitted or top-dose-only effect, or another doubt; inactive = no such curve, though single readings can be large or run the other way.

Screening CCc1ccc2[nH]c(C(=O)Nc3ccc4c(c3)OCO4)cc2c1 returned SARS PLpro yeast -1%, Shiga toxin inh 47, NS1 inh 15%, Pf growth 96h -11%, Pf growth 48h inconclusive and Cycloheximide cs 19*.
Screening Cc1cccc(COCC(Cc2ccccc2)N2CCN(C(=O)c3cccc(Cl)c3)CCC2=O)c1 (stereo unspecified) returned SARS PLpro yeast 10%, Shiga toxin inh -17, NS1 inh -20%, Pf growth 96h 12µM*, Pf growth 48h inconclusive and Cycloheximide cs -3.
CCOC(=O)c1ccc(NC(=O)c2nc[nH]c2C(=O)N[C@@H](CC(C)C)C(=O)OCc2ccccc2)cc1 was read as SARS PLpro yeast 2%, Shiga toxin inh 21, NS1 inh 6%, Pf growth 96h -1%, Pf growth 48h inconclusive and Cycloheximide cs 6.
COc1cccc(CC(=O)Nc2nc3ccccc3[nH]2)c1 was read as SARS PLpro yeast 0%, Shiga toxin inh 65, NS1 inh 7%, Pf growth 96h -3%, Pf growth 48h 36% and Cycloheximide cs 24*.
For O=C(Nc1ccccc1[N+](=O)[O-])c1cncc(Br)c1 the results were SARS PLpro yeast -1%, Shiga toxin inh 46, Pf growth 96h 66%, Pf growth 48h 31% and Cycloheximide cs 28*.
Screening COc1cc(NC(=O)CN(c2ccc(C)cc2)S(=O)(=O)c2c(C)noc2C)cc(OC)c1 returned SARS PLpro yeast 9%, Shiga toxin inh -6, NS1 inh 26%, Pf growth 96h inconclusive, Pf growth 48h inconclusive and Cycloheximide cs -3.
O=C(O)c1cnn(-c2nc(-c3ccc(Cl)c(Cl)c3)cs2)c1C(F)(F)F was read as SARS PLpro yeast -8%, Shiga toxin inh 35, NS1 inh -100%, Pf growth 96h inconclusive, Pf growth 48h 1% and Cycloheximide cs 19*.
Screening CCOc1ccc(S(=O)(=O)Nc2ccccc2C(=O)Nc2ccccc2N2CCOCC2)cc1 returned SARS PLpro yeast -3%, Shiga toxin inh -2, NS1 inh -5%, Pf growth 48h -13% and Cycloheximide cs 3.
Screening CCCCc1ccc(NC(=S)Nc2ccc(Cl)c(S(=O)(=O)N(C)C)c2)cc1 returned SARS PLpro yeast 4%, Shiga toxin inh 12, NS1 inh -20%, Pf growth 96h inconclusive, Pf growth 48h -14% and Cycloheximide cs 1.
For CC(=O)O[C@H]1CC[C@]2(C)[C@H]3CC=C4[C@@H]5[C@@H](C)[C@H](C)CC[C@]5(C(=O)O)CC[C@@]4(C)[C@]3(C)CC[C@H]2C1(C)C the results were SARS PLpro yeast 0%, Shiga toxin inh -2, NS1 inh 10%, Pf growth 96h inconclusive, Pf growth 48h inconclusive and Cycloheximide cs -3.
For CC(Sc1nnc(NC2CCCCC2)s1)C(=O)Nc1ccc2c(c1)C(=O)c1ccccc1C2=O (stereo unspecified) the results were SARS PLpro yeast -4%, Shiga toxin inh 76*, NS1 inh inconclusive, Pf growth 96h -27%, Pf growth 48h -22% and Cycloheximide cs 26*.
For Cc1ccc(N(CC(=O)NC2CCCCC2)C(=O)CNC(=O)c2ccco2)cc1C the results were SARS PLpro yeast 1%, Shiga toxin inh 18, NS1 inh -10%, Pf growth 96h -25%, Pf growth 48h 9% and Cycloheximide cs 14.
`O=c1c(Cc2c(F)cccc2Cl)c(O)ccn1CCc1c[nH]c2ccccc12` gave SARS PLpro yeast 0%, Shiga toxin inh -12, NS1 inh 14%, Pf growth 96h 5.2µM*, Pf growth 48h inconclusive and Cycloheximide cs -1.
Screening CO[C@]12C(COC(N)=O)C3=C(C(=O)C(C)=C(N)C3=O)N1CC1NC12 (stereo partly specified) returned Pf growth 96h 0.6µM* and Pf growth 48h 0.24µM*.
Screening CCn1c(SCC(=O)Nc2cc3oc4ccccc4c3cc2OC)nnc1-c1cccs1 returned SARS PLpro yeast -5%, Shiga toxin inh 23, NS1 inh -80%, Pf growth 48h inconclusive and Cycloheximide cs 11.
COc1ccc(C2=NOC(Cn3nc(C(=O)O)cc3-c3ccccc3)C2)cc1 (stereo unspecified) was read as SARS PLpro yeast -1%, Shiga toxin inh 8, NS1 inh 17%, Pf growth 96h 78%, Pf growth 48h 7% and Cycloheximide cs -2.
Screening O=C(CCc1ccccc1)Nc1ccccc1[N+](=O)[O-] returned SARS PLpro yeast 24%, Shiga toxin inh 54*, NS1 inh -10%, Pf growth 96h inconclusive, Pf growth 48h 91% and Cycloheximide cs 26*.
Screening CCc1ccc(C(=O)c2cn(CC(=O)Nc3cccc(OC)c3)c3ccc(OC)cc3c2=O)cc1 returned SARS PLpro yeast 6%, Pf growth 96h 2.9µM* and Pf growth 48h 12µM*.
For COc1ccccc1C(=O)N/N=C/c1c[nH]c2ccccc12 the results were SARS PLpro yeast 0%, Shiga toxin inh 42*, NS1 inh -4%, Pf growth 96h inconclusive, Pf growth 48h -1% and Cycloheximide cs 32*.
CC(=O)Nc1ccc(NC(=O)C(C)OC(=O)CCN=C2NS(=O)(=O)c3ccccc32)cc1 (stereo unspecified) was read as SARS PLpro yeast 0%, Shiga toxin inh 9, NS1 inh 8%, Pf growth 96h 15%, Pf growth 48h -1% and Cycloheximide cs 1.
COc1ccc(NC(=S)N2CCN(c3ccccn3)CC2)cc1OC was read as SARS PLpro yeast 3%, Shiga toxin inh -1, NS1 inh -5%, Pf growth 96h 7.4µM*, Pf growth 48h -14% and Cycloheximide cs 4.
O=C(CN(C(=O)c1csnn1)c1ccc2c(c1)OCCO2)NCc1ccc(F)cc1 was read as SARS PLpro yeast 0%, Shiga toxin inh 40, NS1 inh -17%, Pf growth 96h -13%, Pf growth 48h 50% and Cycloheximide cs 1.
Screening CCc1nonc1NC(=O)c1oc2ccc(Br)cc2c1C returned SARS PLpro yeast -2%, Shiga toxin inh 8, NS1 inh 2%, Pf growth 96h 26%, Pf growth 48h 16% and Cycloheximide cs -8.
For Cc1ccsc1C(=O)Nc1ccccc1N1CCCC1 the results were SARS PLpro yeast 6%, Pf growth 96h inconclusive and Pf growth 48h inconclusive.
For O=C(N/C(=C/c1cccc([N+](=O)[O-])c1)C(=O)N1CCCCCC1)c1cccs1 the results were SARS PLpro yeast -12%, Shiga toxin inh -67, NS1 inh 6%, Pf growth 96h 74%, Pf growth 48h 0% and Cycloheximide cs 14.
For CC1CCCC(C)N1CC(O)COc1c(F)cc(Br)cc1F (stereo unspecified) the results were SARS PLpro yeast 7%, Shiga toxin inh 9, NS1 inh 4%, Pf growth 96h inconclusive, Pf growth 48h 10µM* and Cycloheximide cs 5.
`NC(=O)c1sc2nc3c(cc2c1N)CCC3` gave SARS PLpro yeast -2%, Shiga toxin inh 48*, Pf growth 96h 9%, Pf growth 48h 68% and Cycloheximide cs 22*.
For COc1ccc(C(=O)Cn2cc[n+](C)c2)cc1 the results were SARS PLpro yeast 0%, Shiga toxin inh -17, NS1 inh -3%, Pf growth 96h 119%, Pf growth 48h 12µM* and Cycloheximide cs -3.
`O=C(CSc1n[nH]c(=O)n1Cc1ccco1)Nc1ccccc1` gave SARS PLpro yeast 0%, Shiga toxin inh -3, NS1 inh -2%, Pf growth 96h 15%, Pf growth 48h 0% and Cycloheximide cs -3.
